Results as given in PubChem BioAssay (NCI).
Values joined by “and” are separate entries in the source; they are usually repeats but may differ in a detail not shown here. Equal entries are not always repeated. Compounds without any hit were thinned out: in the full panel of roughly 79,000, 15% have a hit. Active and inactive are the calls of the source. Rule as the data show it: active = growth inhibition above about 70%; inactive = the rest.

Tests used:
[1] = NCI Yeast Anticancer Drug Screen. Data for the rad52 strain (AID 147);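 also: 0% = growth of vehicle-treated control cultures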; conditions: S. cerevisiae rad52 mutant growth inhibition, hits give high values
How it was run: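 DNA repair-defective yeast; compound exposure; growth scored against vehicle controls.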

[2] = NCI Yeast Anticancer Drug Screen. Data for the rad50EPP+ strain (AID 151);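 also: 0% = growth of vehicle-treated control cultures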; conditions: S. cerevisiae rad50 mutant strain, hits give high values
How it was run: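 rad50EPP+ yeast treated with test compounds. Readout: growth vs vehicle control.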

[3] = NCI Yeast Anticancer Drug Screen. Data for the mgt1 strain (AID 153); conditions: S. cerevisiae mgt1 mutant growth inhibition, hits give high values
How it was run: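 Growth inhibition relative to vehicle controls was scored for the mgt1 yeast strain after compound exposure.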

[4] = NCI Yeast Anticancer Drug Screen. Data for the rad50 strain (AID 155);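 also: 0% = growth of vehicle-only cultures of the same strain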; conditions: S. cerevisiae rad50 strain growth inhibition, hits give high values
How it was run: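 Readout: growth inhibition relative to vehicle-treated cultures. Compound exposure was carried out in a genetically defined yeast strain deficient in DNA damage repair.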

[5] = NCI Yeast Anticancer Drug Screen. Data for the mec2-1 strain (AID 157); conditions: S. cerevisiae mec2-1 strain, hits give high values
How it was run: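 Growth inhibition is read against vehicle-treated controls after compound exposure of the mec2-1 yeast strain, which is defective in DNA damage repair or cell cycle control.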

[6] = NCI Yeast Anticancer Drug Screen. Data for the rad14 strain (AID 159);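 also: 0% = growth of vehicle-treated control cultures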; conditions: S. cerevisiae rad14 strain growth inhibition, hits give high values
How it was run: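 Growth inhibition vs vehicle controls; genetically altered yeast strain (DNA damage repair defect) treated with test compounds.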

[7] = NCI Yeast Anticancer Drug Screen. Data for the sgs1 mgt1 strain (AID 161);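 also: 0% = growth of cultures given vehicle only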; conditions: S. cerevisiae sgs1 mgt1 strain, hits give high values
How it was run: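 Growth of a repair-deficient yeast mutant was monitored after compound treatment and expressed as inhibition relative to vehicle-treated cultures.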

[8] = NCI Yeast Anticancer Drug Screen. Data for the CLN2oe strain (AID 163);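 also: 0% = growth of vehicle-only control cultures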; conditions: S. cerevisiae CLN2oe strain, hits give high values
How it was run: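 Compound-treated yeast; growth vs vehicle ctrl = % inhibition. Genetically altered strain (cell-cycle control).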

[9] = NCI Yeast Anticancer Drug Screen. Data for the cln2 rad14 strain (AID 165);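 also: 0% = growth equal to vehicle treated cultures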; conditions: S. cerevisiae cln2 rad14 strain, hits give high values
How it was run: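 Growth inhibition, relative to vehicle-treated controls, is the read-out. The test organism is a yeast strain with defined genetic alterations, cln2 rad14.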

[10] = NCI Yeast Anticancer Drug Screen. Data for the bub3 strain (AID 167); conditions: S. cerevisiae bub3 mutant strain, hits give high values
How it was run: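 Readout: yeast growth inhibition, expressed relative to vehicle-only wells. The test organism is a mutant strain from a panel with lesions in DNA repair or checkpoint genes.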

[11] = NCI Yeast Anticancer Drug Screen. Data for the wt2 strain (AID 169);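 also: 0% = growth of vehicle-treated yeast cultures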; conditions: S. cerevisiae wt2 strain growth inhibition, hits give high values
How it was run: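 Compound exposure of yeast; growth compared with vehicle controls; inhibition reported.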

[12] = NCI Yeast Anticancer Drug Screen. Data for the mlh1 strain (AID 171);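 also: 0% = growth of vehicle-treated control cultures of the same strain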; conditions: S. cerevisiae mlh1 strain growth inhibition, hits give high values
How it was run: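 Compounds are applied to a genetically altered yeast strain, and its growth is compared with that of vehicle-treated cultures to give percent inhibition.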

[13] = NCI Yeast Anticancer Drug Screen. Data for the sgs1 strain (AID 173);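 also: 0% = growth of vehicle-only control cultures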; conditions: S. cerevisiae sgs1 mutant, hits give high values
How it was run: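 Compounds applied to genetically altered yeast; growth compared with vehicle-treated cultures to give % inhibition.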

[14] = NCI Yeast Anticancer Drug Screen. Data for the mlh1 rad18 strain (AID 175); conditions: S. cerevisiae mlh1 rad18 strain growth inhibition, hits give high values
How it was run: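 Cells of a genetically altered yeast strain, deficient in DNA damage repair, were treated with compound. Their growth was then compared with that of vehicle-treated cultures to give inhibition.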

[15] = NCI Yeast Anticancer Drug Screen. Data for the rad18 strain (AID 177); conditions: S. cerevisiae rad18 mutant growth inhibition, hits give high values
How it was run: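 Compounds are applied to a repair-deficient yeast strain, and growth is compared with that of vehicle-treated cultures to give percent inhibition.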

[16] = at 5.0 µM (retest, dose inferred, filed as 0.5)
[17] = at 50.0 µM (retest, dose inferred, filed as 5.0)

Measured: growth inhibition

CCO/C(C)=C(/C#N)C(N)=S
active: [7]; [17] 73% | [9]; at 50.0 µM 85.3% | [10]; [17] 70% | [10]; at 50.0 µM 74.7% | [14]; [17] 84%
inactive: [1]; at 1.2 µM -1% | [1]; at 3.7 µM -1% | [1]; at 11.0 µM -1% | [1]; at 33.0 µM -2% | [1]; at 100.0 µM 3% | [2]; at 1.2 µM -3% | [2]; at 3.7 µM -6% | [2]; at 11.0 µM -11% | [2]; at 33.0 µM -16% | [2]; at 100.0 µM 2% | [3]; at 1.2 µM -2% | [3]; at 3.7 µM -4% | [3]; at 11.0 µM -5% | [3]; at 33.0 µM 14% | [3]; at 100.0 µM 0% | [4]; at 1.2 µM 1% | [4]; at 3.7 µM -1% | [4]; [16] 13% | [4]; at 11.0 µM -1% | [4]; at 33.0 µM 0% | [4]; [17] 67% | [4]; at 50.0 µM 60% | [4]; at 100.0 µM 2% | [5]; at 1.2 µM -2% | [5]; at 3.7 µM 1% | [5]; [16] 3% | [5]; at 11.0 µM -1% | [5]; at 33.0 µM -1% | [5]; [17] 2% | [5]; at 50.0 µM 35.5% | [5]; at 100.0 µM 1% | [6]; at 1.2 µM -2% | [6]; at 3.7 µM -2% | [6]; at 11.0 µM 0% | [6]; at 33.0 µM 0% | [6]; at 100.0 µM 4% | [7]; [16] -9% | [7]; at 50.0 µM 40.3% | [8]; at 1.2 µM -3% | [8]; at 3.7 µM -4% | [8]; at 11.0 µM -1% | [8]; at 33.0 µM -8% | [8]; at 100.0 µM -11% | [9]; [16] 5% | [9]; [17] 21% | [10]; at 1.2 µM -4% | [10]; at 3.7 µM -3% | [10]; [16] 4% | [10]; at 11.0 µM -3% | [10]; at 33.0 µM -7% | [10]; at 100.0 µM -4% | [11]; at 1.2 µM -1% | [11]; at 3.7 µM -2% | [11]; at 11.0 µM 0% | [11]; at 33.0 µM 1% | [11]; at 100.0 µM 1% | [12]; at 1.2 µM -2% | [12]; at 3.7 µM -3% | [12]; at 11.0 µM -1% | [12]; at 33.0 µM -3% | [12]; at 100.0 µM 0% | [13]; at 1.2 µM -1% | [13]; at 3.7 µM 3% | [13]; at 11.0 µM 1% | [13]; at 33.0 µM 3% | [13]; at 100.0 µM 6% | [14]; [16] 3% | [14]; at 50.0 µM 42.9% | [15]; at 1.2 µM 0% | [15]; at 3.7 µM -1% | [15]; at 11.0 µM 7% | [15]; at 33.0 µM -1% | [15]; at 100.0 µM 4%

COC1=C(N)C(=O)c2nc(-c3nc(C(=O)O)c(C)c(-c4ccc(OC)c(OC)c4O)c3N)ccc2C1=O
active: [1]; at 1.2 µM 97% | [1]; at 3.7 µM 97% | [1]; at 11.0 µM 98% | [1]; at 33.0 µM 98% | [1]; at 100.0 µM 97% | [2]; at 1.2 µM 91% | [2]; at 3.7 µM 93% | [2]; at 11.0 µM 94% | [2]; at 33.0 µM 96% | [2]; at 100.0 µM 96% | [3]; at 1.2 µM 97% | [3]; at 3.7 µM 98% | [3]; at 11.0 µM 98% | [3]; at 33.0 µM 98% | [3]; at 100.0 µM 98% | [4]; at 1.2 µM 96% | [4]; at 3.7 µM 97% | [4]; [16] 96% and 98% | [4]; at 11.0 µM 97% | [4]; at 33.0 µM 98% | [4]; [17] 97% and 98% | [4]; at 50.0 µM 93.5% and 92.5% | [4]; at 100.0 µM 97% | [5]; at 1.2 µM 96% | [5]; at 3.7 µM 98% | [5]; [16] 97% and 99% | [5]; at 11.0 µM 99% | [5]; at 33.0 µM 99% | [5]; [17] 98% and 99% | [5]; at 50.0 µM 94% | [5]; at 100.0 µM 98% | [6]; at 1.2 µM 98% | [6]; at 3.7 µM 98% | [6]; at 11.0 µM 98% | [6]; at 33.0 µM 98% | [6]; at 100.0 µM 98% | [7]; [17] 98% and 96% | [7]; at 50.0 µM 94.2% and 93.8% | [8]; at 1.2 µM 89% | [8]; at 3.7 µM 93% | [8]; at 11.0 µM 96% | [8]; at 33.0 µM 97% | [8]; at 100.0 µM 96% | [9]; [17] 98% and 92% | [9]; at 50.0 µM 93% and 92.2% | [10]; at 1.2 µM 95% | [10]; at 3.7 µM 97% | [10]; at 11.0 µM 98% | [10]; at 33.0 µM 97% | [10]; [17] 98% and 93% | [10]; at 50.0 µM 94% and 92.8% | [10]; at 100.0 µM 98% | [11]; at 1.2 µM 91% | [11]; at 3.7 µM 97% | [11]; at 11.0 µM 97% | [11]; at 33.0 µM 98% | [11]; at 100.0 µM 97% | [12]; at 1.2 µM 95% | [12]; at 3.7 µM 98% | [12]; at 11.0 µM 98% | [12]; at 33.0 µM 98% | [12]; at 100.0 µM 97% | [13]; at 1.2 µM 95% | [13]; at 3.7 µM 97% | [13]; at 11.0 µM 98% | [13]; at 33.0 µM 98% | [13]; at 100.0 µM 97% | [15]; at 1.2 µM 96% | [15]; at 3.7 µM 98% | [15]; at 11.0 µM 98% | [15]; at 33.0 µM 97% | [15]; at 100.0 µM 97%
inactive: [7]; [16] 16% and 59% | [9]; [16] 13% and 49% | [10]; [16] 14% and 30%
